PubChem BioAssay AID2184 (The Scripps Research Institute Molecular Screening Center, 2009)
This is one part of the list. Calls of active or inactive are those of the source. Cut-off read from the data, not from the text of the source: active = inhibition above about 0.66%; inactive = the rest.

What follows are compounds tested against Beta-lactamase TEM (Escherichia coli) (UniProt P62593) (assay: TEM-1 inhibition (serine beta-lactamase), epi-absorbance biochemical counter-screen, VIM-2/IMP-1 inhibitor project (AID 2184)). Conditions: TEM-1 beta-lactamase, nitrocefin absorbance inhibition; at 5.6 µM; stronger effect = higher value.
Beta-lactamase TEM (Escherichia coli), sequence (P62593 whole entry, looked up): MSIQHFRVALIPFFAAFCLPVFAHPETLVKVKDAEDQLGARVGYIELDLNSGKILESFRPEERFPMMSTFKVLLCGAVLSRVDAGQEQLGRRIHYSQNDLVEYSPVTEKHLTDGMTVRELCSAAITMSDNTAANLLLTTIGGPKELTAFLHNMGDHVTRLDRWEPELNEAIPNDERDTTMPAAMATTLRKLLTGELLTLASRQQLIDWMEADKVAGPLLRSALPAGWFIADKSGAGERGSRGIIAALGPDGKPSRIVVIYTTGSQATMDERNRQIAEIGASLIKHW

SMILES	inhibition
Cc1nn(C)cc1N1C(=O)c2cccc3c(N)ccc(c23)C1=O	43.9% (active)
NS(=O)(=O)c1ccc(NC(=O)COC(=O)c2c3c(nc4ccccc24)/C(=C\c2ccc4c(c2)OCO4)CCC3)cc1	-4.87% (inactive)
NC(=O)c1ccc(NC(=O)COC(=O)c2c3c(nc4ccccc24)/C(=C\c2ccc4c(c2)OCO4)CCC3)cc1	-4.26% (inactive)
CN1C(=O)c2cccc3c(N)ccc(c23)C1=O	49.7% (active)
Oc1ccc2ccc3cccc[n+]3c2c1	25.5% (active)
COc1cc(/C=C2/SC(=S)N(Cc3ccccc3)C2=O)cc(OC)c1O	12.7% (active)
C/C(=N\Nc1ccc(S(N)(=O)=O)cc1[N+](=O)[O-])c1cccs1	1.6% (active)
CCC(=C/c1sc2ccc3ccccc3c2[n+]1C)/C=C1\Sc2ccc3ccccc3c2N1C	-0.12% (inactive)
Cc1cc2nc3c(=O)n(Cc4ccccc4)c(=O)[nH]c3nc2cc1N	30.2% (active)
Nc1c(C(=O)c2cccs2)sc2nsc(SCCN3CCCCC3)c12	23.4% (active)
c1ccc(-c2nccc(-c3ccc(-n4cnc5ccccc54)cc3)n2)nc1	-3.39% (inactive)
